# From PubChem BioAssay
# Activity calls are given as the source filed them.
# Columns and labels:
# [1] = molecular target: Albumin (Bos taurus) (UniProt P02769); assay: compounds binding labelled BSA control protein – biochemical, small-molecule microarray, Alexa647 label, 635/667 nm fluorescence, artefact control for SMM control protein annotation, profiling panel (AID 1118); conditions: BSA-A647 binding, fluorescence 635 nm, higher = more signal;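 further: score merges 667 nm emission intensity and signal-to-noise per printed compound spot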
# [2] = probe aXIP binding to arrayed compounds – biochemical, NeuroSMM set, 635/667 nm fluorescence, primary screen (AID 1119); conditions: small-molecule microarray, higher = more signal, called active from +8 up or from −8 down;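 further: probe is the protein aXip251-270 applied at 1 µg/mL to compound-printed slides; binding of probe to printed compounds measured as 667 nm fluorescence plus signal to noise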
# [3] = probe aNOTCH3 binding on compound microarray – biochemical, small-molecule microarray, 635/667 nm fluorescence, primary screen (AID 1120); conditions: higher = more signal;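 further: probe is a biotin-tagged antibody raised against NOTCH3 rather than NOTCH3 protein; score merges spot fluorescence near 667 nm with spot signal to noise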
# [4] = probe aNOTCH2 binding on compound microarray – biochemical, small-molecule microarray, 635/667 nm fluorescence, primary screen (AID 1121); conditions: higher = more signal;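 further: score merges feature fluorescence read at 667 nm with its signal to noise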
# [5] = molecular target: Carbonic anhydrase 2 (Homo sapiens) (UniProt P00918); assay: compounds binding carbonic anhydrase 2 – biochemical, small-molecule microarray, Alexa647-labelled CAII, profiling panel (AID 1122); conditions: CAII-A647 binding fluorescence, higher = more signal
# [6] = COS7 lysate on small-molecule microarray, probe aHis, 635 nm (AID 1123); conditions: COS7 cell lysate, fluorescence, higher = more signal;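 further: z-score combines 667nm fluorescence intensity with signal-to-noise per printed compound spot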
# [7] = probe aLAP1 signal on lysate-treated microarray – cell lysate, small-molecule microarray, COS7 lysate, primary screen (AID 1124); conditions: probe aLAP1, fluorescence, higher = more signal;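 further: lysate comes from COS7 cells expressing LAP1 and is applied at 0.3 µg/mL; score merges spot fluorescence near 667 nm with signal-to-noise over triplicate slides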
# [8] = tested on: Sam68 (KHDRBS1); assay: compounds binding KHDRBS1 protein – biochemical, small-molecule microarray, 635 nm fluorescence, primary screen (AID 1125); conditions: higher = more signal;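 further: score merges 667 nm channel intensity with signal to noise over triplicate slides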
# [9] = tested on: Chordin-like protein 2 (CHRDL2); assay: compounds binding chordin-like 2 – biochemical, small-molecule microarray, 635 nm fluorescence, primary screen (AID 1126); conditions: fluorescence 635 nm, higher = more signal;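 further: printed compound slides probed with Chrdl2 protein at 4 µg/mL for 1 h at 4 C; score merges 667 nm emission intensity with signal to noise over three replicate slides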
# [10] = molecular target: Concanavalin-A (Canavalia ensiformis) (UniProt P02866); assay: compounds binding concanavalin A lectin – biochemical, small-molecule microarray, Alexa647 label, 635 nm, artefact control for SMM control protein annotation, primary screen (AID 1127); conditions: ConA-A647 binding fluorescence, higher = more signal;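 further: z combines 667 nm emission intensity with signal-to-noise across three replicate slides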
# [11] = compounds binding Alexa647 anti-His antibody – biochemical, small-molecule microarray, 635 nm fluorescence, artefact control for SMM control protein annotation, primary screen (AID 1128); conditions: higher = more signal;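 further: score merges feature fluorescence with signal-to-noise for each printed compound spot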
# [12] = tested on: Human papillomavirus type 1a E7 protein (residues 1-88); assay: HPV1a E7 small-molecule binders, primary screen, biochemical, small-molecule microarray, residues 1-88, 635 nm (AID 1129); conditions: small-molecule microarray binding, fluorescence 635 nm; higher = more signal
# [13] = molecular target: Focal adhesion kinase 1 (Homo sapiens) (UniProt Q05397); assay: PTK2 protein binding on printed compound slides – biochemical, small-molecule microarray, 635/667 nm fluorescence, BSA, DTT, primary screen (AID 1130); conditions: 635 nm fluorescence, higher = more signal;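 further: composite of spot emission at 667 nm and signal to noise over triplicate slides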
# [14] = tested on: Fibrinogen (Alexa647-labelled); assay: Alexa647-fibrinogen binding to printed small molecules – biochemical, small-molecule microarray, 635/667 nm fluorescence, artefact control for SMM control-protein annotation, profiling panel (AID 1131); conditions: fibrinogen-A647 binding fluorescence, higher = more signal;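 further: z-score merges 667 nm fluorescence with per-spot signal-to-noise over triplicate slides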
# [15] = molecular target: Follistatin (Homo sapiens) (UniProt P19883); assay: FST protein binding to printed compounds – biochemical, small-molecule microarray, 635/667 nm fluorescence, primary screen (AID 1132); conditions: 635 nm fluorescence, higher = more signal
# [16] = molecular target: Fibroblast growth factor 2 (Homo sapiens) (UniProt P09038); assay: basic fibroblast growth factor binding to printed compounds – biochemical, small-molecule microarray, 635/667 nm fluorescence, primary screen (AID 1133); conditions: FGF2, fluorescence 635/667, higher = more signal
# [17] = JC-1 mitochondrial potential readout, lung cancer cells – cell-based, A549, JC-1 fluorescence, basal, 24 h, 100 nL, profiling panel (AID 1138); conditions: higher = more signal;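 further: A549 lung adenocarcinoma cells under basal conditions with no added stimulus; test concentration not given here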
# [18] = tested on: Lefty1; assay: Lefty1 protein binding to printed compounds – biochemical, small-molecule microarray, 635/667 nm fluorescence, primary screen (AID 1139); conditions: fluorescence 635/667, higher = more signal
# [19] = tested on: wheat germ agglutinin (Triticum aestivum), Alexa647-labelled; assay: Alexa647-WGA lectin binding to printed small molecules – biochemical, small-molecule microarray, 635/667 nm fluorescence, artefact control for SMM control-protein annotation, profiling panel (AID 1140); conditions: WGA-A647 binding, 635 nm fluorescence, higher = more signal;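 further: score merges 667 nm feature emission with signal to noise over triplicate slides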
# [20] = molecular target: Luciferin 4-monooxygenase (Photinus pyralis) (UniProt P08659); assay: inhibition of purified Photinus pyralis luciferase – biochemical, luminescence, purified enzyme, 2006 set, primary screen (AID 1141); conditions: purified firefly luciferase, SteadyGlo luminescence, 30 min; higher = more signal, called active from +8 up or from −8 down;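 further: cell-free assay with purified firefly luciferase at 100 ng per well in PBS; test concentration not given here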
# Luciferin 4-monooxygenase (Photinus pyralis), sequence (P08659 whole entry, looked up): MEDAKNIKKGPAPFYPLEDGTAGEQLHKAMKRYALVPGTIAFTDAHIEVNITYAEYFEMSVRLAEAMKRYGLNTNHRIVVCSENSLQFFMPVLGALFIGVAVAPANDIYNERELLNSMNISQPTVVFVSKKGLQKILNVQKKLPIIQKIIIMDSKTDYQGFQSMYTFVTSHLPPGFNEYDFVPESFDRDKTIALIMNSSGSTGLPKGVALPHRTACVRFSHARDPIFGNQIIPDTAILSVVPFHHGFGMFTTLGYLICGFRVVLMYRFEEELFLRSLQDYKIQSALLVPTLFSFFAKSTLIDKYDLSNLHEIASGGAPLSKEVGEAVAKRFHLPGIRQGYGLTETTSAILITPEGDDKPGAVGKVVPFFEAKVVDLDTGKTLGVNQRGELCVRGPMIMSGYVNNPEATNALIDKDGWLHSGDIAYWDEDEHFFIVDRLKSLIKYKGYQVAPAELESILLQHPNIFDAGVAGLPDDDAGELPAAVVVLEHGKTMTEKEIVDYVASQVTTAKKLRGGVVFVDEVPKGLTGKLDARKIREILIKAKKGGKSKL
# Follistatin (Homo sapiens), sequence (P19883 whole entry, looked up): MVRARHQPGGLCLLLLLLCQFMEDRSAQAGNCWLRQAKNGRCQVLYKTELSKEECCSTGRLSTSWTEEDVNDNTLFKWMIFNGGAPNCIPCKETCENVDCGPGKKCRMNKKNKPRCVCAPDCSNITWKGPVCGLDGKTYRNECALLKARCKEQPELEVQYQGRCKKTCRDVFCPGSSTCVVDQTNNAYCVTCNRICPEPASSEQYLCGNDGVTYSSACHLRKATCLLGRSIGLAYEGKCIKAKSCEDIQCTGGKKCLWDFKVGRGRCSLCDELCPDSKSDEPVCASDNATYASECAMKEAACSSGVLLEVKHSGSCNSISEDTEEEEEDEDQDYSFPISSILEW
# Albumin (Bos taurus), sequence (P02769 whole entry, looked up): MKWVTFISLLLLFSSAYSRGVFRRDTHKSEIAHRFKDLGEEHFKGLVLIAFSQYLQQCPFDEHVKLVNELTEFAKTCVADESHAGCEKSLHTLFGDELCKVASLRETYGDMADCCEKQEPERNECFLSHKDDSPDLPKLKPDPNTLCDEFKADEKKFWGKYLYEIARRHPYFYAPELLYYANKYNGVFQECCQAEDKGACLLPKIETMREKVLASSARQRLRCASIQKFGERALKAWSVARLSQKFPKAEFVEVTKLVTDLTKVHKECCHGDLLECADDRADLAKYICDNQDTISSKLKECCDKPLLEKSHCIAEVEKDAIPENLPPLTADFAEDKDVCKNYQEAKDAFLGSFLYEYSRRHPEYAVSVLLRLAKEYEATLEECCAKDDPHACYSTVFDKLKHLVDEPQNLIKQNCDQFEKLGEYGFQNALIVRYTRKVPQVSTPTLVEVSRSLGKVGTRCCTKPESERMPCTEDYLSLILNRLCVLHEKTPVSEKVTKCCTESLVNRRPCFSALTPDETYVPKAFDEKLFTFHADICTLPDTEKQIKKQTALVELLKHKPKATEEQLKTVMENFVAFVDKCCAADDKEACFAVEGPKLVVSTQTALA
# Fibroblast growth factor 2 (Homo sapiens), sequence (P09038 whole entry, looked up): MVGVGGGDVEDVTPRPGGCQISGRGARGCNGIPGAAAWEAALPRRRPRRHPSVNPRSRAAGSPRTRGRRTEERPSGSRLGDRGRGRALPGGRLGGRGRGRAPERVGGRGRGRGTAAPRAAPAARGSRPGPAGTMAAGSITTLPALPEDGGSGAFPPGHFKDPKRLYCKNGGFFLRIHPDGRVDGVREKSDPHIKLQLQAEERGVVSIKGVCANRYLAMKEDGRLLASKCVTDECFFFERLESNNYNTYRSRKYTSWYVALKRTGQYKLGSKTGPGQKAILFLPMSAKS
# Focal adhesion kinase 1 (Homo sapiens), sequence (Q05397 whole entry, looked up): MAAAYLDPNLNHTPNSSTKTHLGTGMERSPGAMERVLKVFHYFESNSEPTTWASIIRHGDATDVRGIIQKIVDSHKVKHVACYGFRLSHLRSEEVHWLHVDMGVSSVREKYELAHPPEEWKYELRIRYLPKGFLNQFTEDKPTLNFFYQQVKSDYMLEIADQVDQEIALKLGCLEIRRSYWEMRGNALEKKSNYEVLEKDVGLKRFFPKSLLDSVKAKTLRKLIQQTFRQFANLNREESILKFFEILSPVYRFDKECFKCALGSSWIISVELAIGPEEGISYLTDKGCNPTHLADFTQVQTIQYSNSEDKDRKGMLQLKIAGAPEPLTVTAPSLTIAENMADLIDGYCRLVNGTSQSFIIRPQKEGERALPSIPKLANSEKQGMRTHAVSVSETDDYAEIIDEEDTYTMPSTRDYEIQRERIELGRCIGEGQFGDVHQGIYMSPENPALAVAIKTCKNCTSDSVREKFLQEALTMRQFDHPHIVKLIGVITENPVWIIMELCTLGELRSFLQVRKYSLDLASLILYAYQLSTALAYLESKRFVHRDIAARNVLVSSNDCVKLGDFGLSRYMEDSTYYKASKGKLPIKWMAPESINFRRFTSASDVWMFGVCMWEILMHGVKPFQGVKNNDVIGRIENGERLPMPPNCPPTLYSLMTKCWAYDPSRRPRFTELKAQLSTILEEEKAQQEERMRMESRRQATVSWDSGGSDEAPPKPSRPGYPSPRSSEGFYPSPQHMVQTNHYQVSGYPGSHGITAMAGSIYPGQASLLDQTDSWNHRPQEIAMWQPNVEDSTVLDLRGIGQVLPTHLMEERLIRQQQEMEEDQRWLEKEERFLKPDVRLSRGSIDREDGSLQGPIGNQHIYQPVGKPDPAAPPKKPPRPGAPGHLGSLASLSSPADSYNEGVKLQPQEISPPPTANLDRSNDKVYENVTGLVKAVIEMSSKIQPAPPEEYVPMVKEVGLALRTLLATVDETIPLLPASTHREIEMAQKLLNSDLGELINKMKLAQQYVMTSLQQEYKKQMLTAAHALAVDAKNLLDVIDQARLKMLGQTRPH
# Concanavalin-A (Canavalia ensiformis), sequence (P02866 whole entry, looked up): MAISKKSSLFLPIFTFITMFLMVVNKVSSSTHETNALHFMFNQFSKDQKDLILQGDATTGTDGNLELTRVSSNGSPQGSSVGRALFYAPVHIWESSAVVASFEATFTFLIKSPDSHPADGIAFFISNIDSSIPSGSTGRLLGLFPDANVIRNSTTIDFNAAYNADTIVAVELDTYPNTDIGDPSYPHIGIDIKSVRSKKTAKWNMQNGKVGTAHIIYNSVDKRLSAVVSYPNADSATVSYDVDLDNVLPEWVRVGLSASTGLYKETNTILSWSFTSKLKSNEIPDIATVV
Structure (SMILES),composite z-score [1],composite Z-score [2],composite z-score [3],composite z-score [4],composite z-score [5],composite z-score [6],composite z-score [7],composite z-score [8],composite z-score [9],composite z-score [10],composite z-score [11],composite z-score [12],composite z-score [13],composite z-score [14],composite z-score [15],composite z-score [16],z-score [17],composite z-score [18],composite z-score [19],z-score [20]
CCOC(=O)C[C@H]1[C@H](OC(=O)c2ccc(C(=O)c3ccccc3)cc2)[C@@H](NC(=O)Cc2ccc(OC)cc2)c2cc(OCCCO)ccc2N1C(=O)Cc1ccc(OC)cc1,0.602,-0.333 (inactive),0.0397,-0.0505,0.0899,0.954,0.397,1.05,-0.49,1.01,0.0446,1.07,0.551,0.729,0.295,-0.078,2.88,0.607,0.855,-0.927 (inactive)
COCCOC(=O)N1C(=O)[C@@]2(c3cc(C#CCNC(N)=O)ccc31)[C@H](C(=O)NC[C@H](O)c1ccccc1)[C@H]1C(=O)O[C@H](c3ccccc3)[C@H](c3ccccc3)N1[C@@H]2c1ccc(O)cc1,0.348,0.239 (inactive),-0.0044,-0.104,0.0718,1.14,1.01,0.928,-0.474,1.02,0.95,0.502,0.492,0.651,1.35,0.674,-0.175,0.16,0.436,-1.48 (inactive)
C/C=C/[C@@H](CCn1cc(CCO[Si](C(C)C)(C(C)C)C(C)C)nn1)[Si](C)(C)c1ccc(OC)cc1,-1.72,-0.535 (inactive),-0.337,-0.234,-0.609,-0.49,-0.0321,-1.07,-1.8,-2.84,-0.588,-0.668,-0.168,-1.56,-2.11,-0.888,4.63,-1.16,-2.08,-2.45 (inactive)
COCCCNC(=O)[C@@]1(C)c2ccccc2C(=O)N(Cc2cc(F)cc(C(F)(F)F)c2)[C@H]1c1ccc(CO)cc1,-1.33,0.0737 (inactive),-0.336,-0.126,0.74,2.01,0.346,0.0363,-1.94,-0.453,-0.224,-1.01,-0.706,-1.61,-1.48,-0.521,1.25,-1.73,-1.26,-1.13 (inactive)
C=CCN1C(=O)[C@@]2(O[C@@H](CCn3cc(CCO)nn3)[C@H]([Si](C)(C)c3ccc(OC)cc3)[C@H]2C)c2cc(NC(=O)c3ccc(OC)cc3)ccc21,-0.0754,-0.444 (inactive),0.0676,0.443,0.156,1.36,0.493,1.15,0.808,1.08,0.309,0.812,0.129,0.323,1.14,0.645,2.77,1.02,0.922,-1.51 (inactive)
CCOC(=O)C[C@H]1[C@H](OC(=O)c2cc3ccccc3oc2=O)[C@@H](NC(=O)c2ccccc2)c2cc(OCCCO)ccc2N1C(=O)Cc1ccc(OC)cc1,-0.0029,-0.0478 (inactive),0.0488,-0.0578,0.467,0.257,0.324,0.382,0.357,0.773,-0.657,0.345,0.5,0.465,0.856,0.948,-0.42,0.584,0.247,-0.243 (inactive)
COCCOC(=O)N1C(=O)[C@@]2(c3cc(C#CC4(O)CCCCCC4)ccc31)[C@H](C(=O)NC[C@H](O)c1ccccc1)[C@H]1C(=O)O[C@H](c3ccccc3)[C@H](c3ccccc3)N1[C@@H]2c1ccccc1OCCO,-0.383,1.51 (inactive),0.0596,-0.0956,0.668,1.04,-0.0189,1.32,0.405,1.14,0.67,1.16,0.714,0.873,1.28,1.56,-0.88,1.4,0.791,-1.81 (inactive)
C=C(CCCC)/C(=C/C[C@H](OC(=O)c1ccncc1)c1ccc(CO)o1)c1cnc2ccccc2c1,0.295,-0.0961 (inactive),0.227,-0.0942,0.84,0.368,0.0647,1.3,0.699,1.04,0.475,1.18,0.291,0.0311,1.38,0.722,1.45,1.38,1.28,-2.94 (inactive)
O=c1n(-c2ccccc2)c(=O)n2n1CC(COc1ccccc1)=C1[C@@H](CCc3ccccc3)OB(O)C[C@@H]12,0.488,0.237 (inactive),0.0596,-0.063,0.0107,0.516,0.362,1.3,0.0848,0.515,1.01,1.04,0.12,0.501,0.763,0.853,1.25,1.52,0.576,-1.2 (inactive)
O=C1c2ccccc2[C@@]2(Cc3ccccc3N(CC(F)(F)F)C2=O)[C@H](c2ccc(CO)cc2)N1Cc1ccccc1C(F)(F)F,-1.22,0.112 (inactive),-0.0647,-0.159,0.272,-0.229,0.134,-0.142,-2.04,-1.83,-1.58,-2.19,-0.795,-1.47,-2.04,-0.882,0.972,-1.87,-1.69,-0.903 (inactive)
O=C(NCC(F)(F)F)[C@@H]1c2ccccc2C(=O)N(C2Cc3ccccc3C2)[C@H]1c1ccc(CO)cc1,0.0975,-1.34 (inactive),-0.0362,-0.0907,0.414,-0.0023,0.386,-0.945,-1.3,-1,-1.02,-0.801,-0.26,-1.58,-0.871,-0.485,2.62,-1.25,-2.05,-1.04 (inactive)
